From PubChem BioAssay
The source made the active and inactive calls.

Assays:
[1] = system: PRMT1 (protein arginine N-methyltransferase 1); experiment: small molecules binding arginine methyltransferase PRMT1 – biochemical, small-molecule microarray, 635 nm fluorescence, primary screen (AID 1088); conditions: higher = more signal;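 note: binding of Prmt1 protein to compounds spotted on small-molecule microarray slides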
[2] = growth effects on S. cerevisiae YJM789 – YJM789 clinical isolate, OD600, 24 h, basal, primary screen (AID 1089); conditions: higher = more signal, called active from +8 up or from −8 down;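 note: growth of clinical yeast isolate S. cerevisiae YJM 789 seeded 1000 cells per well; test concentration not given here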
[3] = S. pombe growth modifiers, basal conditions – strain 972, OD600, 24 h, no modulator, primary screen (AID 1090);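 note: basal condition with compound alone and no growth modifier present; test concentration not given here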; conditions: S. pombe 972 growth, higher = more signal, called active from +8 up or from −8 down
[4] = budding yeast growth modifiers under rapamycin – strain BY4716, OD600, 96 h, primary screen (AID 1091); note: test concentration not given here; conditions: S. cerevisiae BY4716 + rapamycin, higher = more signal, called active from +8 up or from −8 down
[5] = target: Torsin-1A-interacting protein 2 (Homo sapiens) (UniProt Q8NFQ8); experiment: small molecules binding lysate-expressed LULL1 – cell lysate, human LULL1 lysate, 635/667 nm fluorescence, primary screen (AID 1092); conditions: small-molecule microarray, hLULL1 lysate binding, 635 nm fluorescence; higher = more signal;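 note: probe is lysate of COS7 cells overexpressing human LULL1; score merges per-feature 667 nm fluorescence with signal-to-noise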
[6] = optical density change of DRC41 E. coli – strain DRC41, OD650, 24 h, E. coli filamentation project, primary screen (AID 1093);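 note: MC1000 strain lacking acrAB efflux and sulA so SOS filamentation is blocked; test concentration not given here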; conditions: E. coli DRC41 growth, higher = more signal, called active from +8 up or from −8 down
[7] = probe aLefty2 binding to arrayed compounds – biochemical, biotinylated probe, 635/667 nm fluorescence, primary screen (AID 1094); conditions: small-molecule microarray, higher = more signal;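 note: score merges spot fluorescence near 667 nm with spot signal-to-noise ratio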
[8] = system: Noggin (protein binding on small-molecule microarray); experiment: small molecules binding Noggin protein – biochemical, 635/667 nm fluorescence, primary screen (AID 1095); conditions: 635 nm fluorescence, higher = more signal;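 note: score merges 667 nm feature fluorescence with signal to noise over triplicate slides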
[9] = target: Neurogenic locus notch homolog protein 3 (Homo sapiens) (UniProt Q9UM47); experiment: small molecules binding NOTCH3 protein – biochemical, 635/667 nm fluorescence, primary screen (AID 1096); conditions: small-molecule microarray, 635 nm fluorescence, higher = more signal
[10] = probe aEGFR binding to arrayed compounds – biochemical, biotinylated probe, 635/667 nm fluorescence, primary screen (AID 1097); conditions: small-molecule microarray, higher = more signal;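 note: probe is a biotinylated anti-EGFR antibody binding compounds printed on slides; score combines fluorescence near 667 nm and signal to noise of each spot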

Sequence of Torsin-1A-interacting protein 2 (Homo sapiens) (Q8NFQ8 whole entry, looked up): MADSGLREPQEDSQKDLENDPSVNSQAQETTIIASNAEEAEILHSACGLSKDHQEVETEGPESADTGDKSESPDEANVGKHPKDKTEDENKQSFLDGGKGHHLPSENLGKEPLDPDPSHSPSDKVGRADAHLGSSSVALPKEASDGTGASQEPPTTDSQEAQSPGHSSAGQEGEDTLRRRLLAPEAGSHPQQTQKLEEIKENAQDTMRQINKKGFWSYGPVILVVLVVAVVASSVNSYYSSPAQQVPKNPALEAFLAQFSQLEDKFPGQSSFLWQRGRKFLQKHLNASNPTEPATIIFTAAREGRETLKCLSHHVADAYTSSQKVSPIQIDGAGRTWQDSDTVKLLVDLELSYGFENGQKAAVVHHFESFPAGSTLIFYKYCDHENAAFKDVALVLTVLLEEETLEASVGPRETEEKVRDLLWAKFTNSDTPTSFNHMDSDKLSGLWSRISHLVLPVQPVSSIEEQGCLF
Sequence of Neurogenic locus notch homolog protein 3 (Homo sapiens) (Q9UM47 whole entry, looked up): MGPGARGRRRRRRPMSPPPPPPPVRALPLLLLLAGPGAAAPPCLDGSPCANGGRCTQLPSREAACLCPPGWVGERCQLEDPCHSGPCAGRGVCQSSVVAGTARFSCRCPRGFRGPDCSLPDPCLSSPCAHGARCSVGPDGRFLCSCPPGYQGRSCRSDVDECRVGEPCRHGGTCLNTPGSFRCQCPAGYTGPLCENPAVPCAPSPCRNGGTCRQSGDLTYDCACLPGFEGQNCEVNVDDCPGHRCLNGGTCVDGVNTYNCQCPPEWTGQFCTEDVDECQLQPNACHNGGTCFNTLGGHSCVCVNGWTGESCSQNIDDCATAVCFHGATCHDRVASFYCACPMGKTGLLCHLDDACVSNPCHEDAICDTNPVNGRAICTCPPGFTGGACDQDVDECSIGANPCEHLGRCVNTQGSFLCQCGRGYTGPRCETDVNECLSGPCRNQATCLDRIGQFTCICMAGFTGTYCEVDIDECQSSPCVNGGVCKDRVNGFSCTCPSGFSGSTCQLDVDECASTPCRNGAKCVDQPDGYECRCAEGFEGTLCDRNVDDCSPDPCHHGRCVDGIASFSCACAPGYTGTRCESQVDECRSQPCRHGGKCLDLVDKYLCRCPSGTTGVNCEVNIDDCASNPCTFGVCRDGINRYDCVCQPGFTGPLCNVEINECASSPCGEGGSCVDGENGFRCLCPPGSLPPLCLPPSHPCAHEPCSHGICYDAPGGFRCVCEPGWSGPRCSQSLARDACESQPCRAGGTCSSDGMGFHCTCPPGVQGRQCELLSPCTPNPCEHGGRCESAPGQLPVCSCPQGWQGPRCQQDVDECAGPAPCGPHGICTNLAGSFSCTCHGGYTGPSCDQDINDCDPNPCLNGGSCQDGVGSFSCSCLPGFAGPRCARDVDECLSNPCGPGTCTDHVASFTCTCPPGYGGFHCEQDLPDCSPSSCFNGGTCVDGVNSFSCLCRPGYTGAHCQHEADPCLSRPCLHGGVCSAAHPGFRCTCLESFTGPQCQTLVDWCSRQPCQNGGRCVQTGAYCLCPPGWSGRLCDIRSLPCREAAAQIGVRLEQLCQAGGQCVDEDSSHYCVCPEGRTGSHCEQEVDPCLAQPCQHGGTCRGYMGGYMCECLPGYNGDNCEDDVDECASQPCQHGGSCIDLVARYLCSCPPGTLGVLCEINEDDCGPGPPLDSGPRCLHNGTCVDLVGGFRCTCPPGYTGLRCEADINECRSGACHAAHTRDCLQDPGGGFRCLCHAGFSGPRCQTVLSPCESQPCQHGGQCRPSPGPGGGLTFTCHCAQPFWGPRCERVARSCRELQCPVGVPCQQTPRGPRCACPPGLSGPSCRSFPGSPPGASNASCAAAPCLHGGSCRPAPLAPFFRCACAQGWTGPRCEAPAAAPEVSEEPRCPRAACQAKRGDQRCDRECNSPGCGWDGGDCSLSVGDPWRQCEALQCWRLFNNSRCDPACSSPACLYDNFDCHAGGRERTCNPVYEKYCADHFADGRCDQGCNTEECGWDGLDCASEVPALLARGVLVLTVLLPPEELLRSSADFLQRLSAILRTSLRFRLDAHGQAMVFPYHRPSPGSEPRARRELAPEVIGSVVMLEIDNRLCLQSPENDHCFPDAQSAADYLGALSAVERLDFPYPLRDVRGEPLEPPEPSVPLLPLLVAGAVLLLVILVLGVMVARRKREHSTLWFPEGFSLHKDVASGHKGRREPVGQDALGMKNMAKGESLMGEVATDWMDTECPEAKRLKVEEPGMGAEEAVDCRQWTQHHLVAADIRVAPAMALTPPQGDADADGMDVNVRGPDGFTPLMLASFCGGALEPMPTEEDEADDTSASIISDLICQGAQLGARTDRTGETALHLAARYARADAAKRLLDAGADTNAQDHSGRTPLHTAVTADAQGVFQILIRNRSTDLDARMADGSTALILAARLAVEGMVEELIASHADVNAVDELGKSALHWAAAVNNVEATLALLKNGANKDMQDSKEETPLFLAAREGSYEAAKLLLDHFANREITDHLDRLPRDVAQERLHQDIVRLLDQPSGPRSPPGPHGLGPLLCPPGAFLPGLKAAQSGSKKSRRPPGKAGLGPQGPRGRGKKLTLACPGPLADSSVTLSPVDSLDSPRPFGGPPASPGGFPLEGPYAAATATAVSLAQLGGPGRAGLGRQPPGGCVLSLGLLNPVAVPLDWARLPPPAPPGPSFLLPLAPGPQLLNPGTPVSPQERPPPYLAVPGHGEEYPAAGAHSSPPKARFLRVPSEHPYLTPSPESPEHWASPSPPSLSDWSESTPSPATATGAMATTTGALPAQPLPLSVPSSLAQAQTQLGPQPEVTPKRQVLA

Row | SMILES | composite z-score [1] | z-score [2] | z-score [3] | z-score [4] | composite z-score [5] | z-score [6] | composite z-score [7] | composite z-score [8] | composite z-score [9] | composite z-score [10]
1 | O=C1[C@H]2[C@H]3[C@H](O)[C@H](O)CC(=NO[C@@H]4O[C@H](CO)[C@@H](O)[C@H](O)[C@H]4O)[C@H]3CC[C@H]2C(=O)N1Cc1ccccc1 | 1.46 | -0.509 (inactive) | -0.468 (inactive) | -0.987 (inactive) | 0.903 | -0.61 (inactive) | -0.0015 | 1.02 | 0.669 | -0.0565
2 | CC(=O)OC[C@H]1O[C@@H](ON=C(C)CCN2CCc3nc(-c4ccccc4)c(-c4ccccc4)cc3C2)[C@H](OC(C)=O)[C@@H](OC(C)=O)[C@@H]1OC(C)=O | 1.51 | 0.0264 (inactive) | -1.03 (inactive) | -3.53 (inactive) | 2.27 | -0.395 (inactive) | 0.0754 | 0.591 | 1.09 | 0.0291
3 | CCOC(=O)C[C@H]1[C@H](OC(=O)c2ccc(C(=O)c3ccccc3)cc2)[C@@H](NC(=O)c2ccc(-c3ccccc3)cc2)c2cc(OCCCO)ccc2N1C(=O)c1ccc2ccccc2n1 | 1.44 | -1.05 (inactive) | 0.0048 (inactive) | 0.276 (inactive) | 2.29 | 1.44 (inactive) | -0.19 | 0.609 | 1 | -0.109
4 | COc1ccc(-c2ccc3c(n2)CCCN3CC(O)CN2CCCc3nc(C)c(C)cc32)cc1 (stereo not given) | 1.43 | 0.0222 (inactive) | -0.411 (inactive) | -1.43 (inactive) | 1.13 | 0.682 (inactive) | 0.429 | 0.824 | 1.1 | 0.243
5 | COc1ccc(O[C@H]2C=C[C@@H](c3ccccc3)O[C@@H]2COC(=O)CCC(C)=NOCC[C@@H]2C=C[C@H](OC(C)=O)[C@@H](COC(C)=O)O2)cc1 | 0.135 | -0.209 (inactive) | 0.951 (inactive) | 1.62 (inactive) | 1.69 | -0.211 (inactive) | 0.113 | 0.476 | 0.319 | -0.039
6 | CC(C)N1CC=CC23O[C@@H]4C=CCCOC(=O)C4[C@H]2C(=O)N(CCCCCCO)[C@@H]3C1=O (stereo not given in full) | 0.613 | 0.653 (inactive) | 0.159 (inactive) | 0.121 (inactive) | 1.94 | -0.0822 (inactive) | -0.233 | -0.984 | -0.0917 | -0.297
7 | CN1C(=O)[C@@]2(CCC(=O)OC(C)(C)C)N=C(c3ccc(OCCCO)cc3)O[C@H]2c2ccccc21 | 1.54 | -1.08 (inactive) | -2.19 (inactive) | 0.0793 (inactive) | 2.82 | 1.43 (inactive) | 0.0112 | 0.747 | 0.736 | -0.168
8 | CCCCC(=C=CC[C@H](O)c1ccccc1OCCO)C[C@H](O)COCc1ccccc1 | -0.0855 | 0.115 (inactive) | -0.729 (inactive) | -0.659 (inactive) | 1.03 | 0.0754 (inactive) | -0.145 | -0.142 | -0.171 | -0.12
9 | O=C(CS)NCCCCCNC(=O)[C@H]1C[C@H]2C(=O)N3CCC[C@H]3C(=O)N2[C@H]1c1cccc(OCCO)c1 | 1.53 | 0.436 (inactive) | -0.723 (inactive) | -0.173 (inactive) | 2.7 | 0.146 (inactive) | 0.0124 | 1.76 | 1.1 | -0.0025
10 | C[C@H](c1ccccc1)N1C(=O)[C@H]2[C@H]3[C@H](O)[C@H](O)CC(=O)[C@@H]3CC[C@H]2C1=O | 0.27 | -0.228 (inactive) | -0.522 (inactive) | -0.478 (inactive) | 0.685 | -0.417 (inactive) | -0.226 | 0.245 | 0.419 | 0.221
11 | CCN1C(=O)[C@H]2[C@H]3[C@H](O)C=CC(=O)[C@@H]3CC[C@H]2C1=O | -0.777 | 0.0131 (inactive) | -0.373 (inactive) | -0.624 (inactive) | 0.0819 | 0.255 (inactive) | -0.0961 | 0.701 | 0.705 | -0.094
12 | Cc1cc2c(nc1C)CCCN2CC(O)CN1CCN(C)CC1 (stereo not given) | 1.25 | -0.525 (inactive) | 0.277 (inactive) | -0.856 (inactive) | 0.9 | -0.384 (inactive) | -0.294 | 0.578 | 0.915 | -0.169
13 | COc1ccc(O[C@@H]2[C@H](O)CO[C@H]2C=CC#Cc2ccccc2)cc1 | 0.101 | 0.937 (inactive) | -0.777 (inactive) | 0.958 (inactive) | 0.0101 | 0.338 (inactive) | -0.197 | 0.347 | -0.413 | -0.228
14 | O=C1[C@H]2[C@H]3[C@H](O)[C@H](O)CC(=NOC[C@@H](O)COCc4ccco4)[C@H]3CC[C@H]2C(=O)N1Cc1ccc2c(c1)OCO2 | 1.29 | -0.285 (inactive) | -0.279 (inactive) | -1.09 (inactive) | -0.829 | 0.617 (inactive) | -0.29 | 0.154 | -0.0875 | -0.0039
15 | CC(=O)OC[C@H]1O[C@@H](ON=C[C@@H](C)[C@H](OCc2ccccc2)C(C)C)[C@H](OC(C)=O)[C@@H](OC(C)=O)[C@@H]1OC(C)=O | 1.48 | 0.475 (inactive) | 0.0572 (inactive) | -0.17 (inactive) | -1.59 | -0.057 (inactive) | -0.114 | 0.605 | 0.751 | 0.0359
16 | CC(C)(C)N1CC=CC23O[C@@H]4C=CCCOC(=O)C4[C@H]2C(=O)N(CCCCCO)[C@@H]3C1=O (stereo not given in full) | 0.937 | 0.37 (inactive) | 0.501 (inactive) | -0.215 (inactive) | 1.74 | 0.261 (inactive) | -0.13 | 0.304 | 0.0136 | 0.0912
17 | N#Cc1ccc(NN2C(C(O)c3cccc4ccccc34)C=CC3C(=O)N(c4ccccc4)C(=O)C32)cc1 (stereo not given) | 1.39 | 0.242 (inactive) | 2.28 (inactive) | 1.75 (inactive) | 3.41 | -0.339 (inactive) | 0.341 | 0.157 | -0.262 | 0.0785
18 | CCOC(=O)[C@H](Cc1ccccc1)NC(=O)CCC1CC(OC(=O)NCc2ccc3c(c2)OCO3)CC2(CCCC(COC(=O)NCc3cccc(C(F)(F)F)c3)O2)O1 (stereo not given in full) | 1.35 | -0.594 (inactive) | 0.926 (inactive) | 0.287 (inactive) | 0.735 | -1.29 (inactive) | -0.0383 | 0.606 | 1.11 | 0.0293
